Experimental data taken from PubChem BioAssay AID1508601 (ICCB-Longwood Screening Facility, Harvard Medical School, 2020).
Out of some 5,700 compounds screened, about 85 (1%) were called active. Cut-off read from the data, not from the text of the source: active = p53-positive nuclei above about 36% (passing the limit was not always enough); inactive = the rest. The sample as a whole holds a higher share of actives than the screen did.

Legend:
[1] = p53 stabilisation in HPV-positive human cells, imaging, p53-positive nuclei imaging, 24 h, 48 h (AID 1508601); settings: 24/48 h
[2] = molecular target: Cellular tumor antigen p53 (Homo sapiens) (UniProt P04637); experiment: as above; settings: 24/48 h, stronger effect = higher value
[3] = measured here: cell number at 24 h, concentration not given here
[4] = measured here: cell number at 48 h, concentration not given here
[5] = measured here: p53 positive nuclei at 24 h, concentration not given here
[6] = measured here: cell number at 24 h, Library stock concentration: 10 mM
[7] = measured here: cell number at 48 h, Library stock concentration: 10 mM
[8] = Library stock concentration: 10 mM
[9] = measured here: p53 positive nuclei at 24 h, Library stock concentration: 10 mM
[10] = measured here: cell number at 24 h, Library stock concentration: 80 uM
[11] = measured here: cell number at 24 h, Library stock concentration: 400 uM
[12] = measured here: cell number at 24 h, Library stock concentration: 2 mM
[13] = measured here: cell number at 48 h, Library stock concentration: 80 uM
[14] = measured here: cell number at 48 h, Library stock concentration: 400 uM
[15] = measured here: cell number at 48 h, Library stock concentration: 2 mM
[16] = Library stock concentration: 80 uM
[17] = Library stock concentration: 400 uM
[18] = Library stock concentration: 2 mM
[19] = measured here: p53 positive nuclei at 24 h, Library stock concentration: 80 uM
[20] = measured here: p53 positive nuclei at 24 h, Library stock concentration: 400 uM
[21] = measured here: p53 positive nuclei at 24 h, Library stock concentration: 2 mM

Sequence of Cellular tumor antigen p53 (Homo sapiens) (P04637 whole entry, looked up): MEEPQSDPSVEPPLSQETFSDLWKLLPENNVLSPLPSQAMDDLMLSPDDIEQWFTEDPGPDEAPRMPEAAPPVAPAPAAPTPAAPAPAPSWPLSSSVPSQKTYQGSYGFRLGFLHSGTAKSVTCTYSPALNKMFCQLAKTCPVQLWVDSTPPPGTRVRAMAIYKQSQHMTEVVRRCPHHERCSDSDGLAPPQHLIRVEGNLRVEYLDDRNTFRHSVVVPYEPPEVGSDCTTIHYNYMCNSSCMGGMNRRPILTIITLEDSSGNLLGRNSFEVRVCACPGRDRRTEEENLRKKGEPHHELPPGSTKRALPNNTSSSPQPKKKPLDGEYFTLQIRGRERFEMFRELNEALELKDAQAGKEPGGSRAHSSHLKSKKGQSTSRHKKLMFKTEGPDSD

**Q.** Which nuclei count, normalised [1, 3] does the source give for `CC[C@@]1(O)C[C@H](O[C@H]2C[C@H](N(C)C)[C@H](O)[C@H](C)O2)c2c(cc3c(c2O)C(=O)c2c(O)ccc(O)c2C3=O)[C@H]1C(=O)OC` here?
**A.** 29.9%

**Q.** What about the nuclei count, normalised [1, 4] of the same compound?
**A.** 15.5%

**Q.** What about the p53-positive nuclei, normalised ([2]; concentration not given here) of the same compound?
**A.** 92.8% (active)

**Q.** What about the p53-positive nuclei, normalised [2, 5] of the same compound?
**A.** 88.5%

**Q.** With `CC[C@@]1(O)C[C@H](O)c2c(cc3c(c2O)C(=O)c2c(O)ccc(O)c2C3=O)[C@H]1C(=O)OC` as the compound, how does the nuclei count, normalised [1, 3] read?
**A.** 83.7%

**Q.** What about the nuclei count, normalised [1, 4] of the same compound?
**A.** 84%

**Q.** And the p53-positive nuclei, normalised ([2]; concentration not given here)?
**A.** 23.5% (inactive)

**Q.** And the p53-positive nuclei, normalised [2, 5]?
**A.** 4.09%

**Q.** Which nuclei count, normalised [1, 3] does the source give for `CC[C@@]1(O)C[C@H](O[C@H]2C[C@H](N(C)C)[C@H](O)[C@H](C)O2)c2c(cc3c(c2O)C(=O)c2c(O)cccc2C3=O)[C@H]1C(=O)OC` here?
**A.** 50.2%

**Q.** What about the nuclei count, normalised [1, 4] of the same compound?
**A.** 38.4%

**Q.** What about the p53-positive nuclei, normalised ([2]; concentration not given here) of the same compound?
**A.** 27.4% (inactive)

**Q.** And the p53-positive nuclei, normalised [2, 5]?
**A.** 16.3%

**Q.** With `CCCCC/C=C\C/C=C\C/C=C\C/C=C\CCCC(=O)Nc1cccc([N+](=O)[O-])c1` as the compound, how does the nuclei count, normalised [1, 3] read?
**A.** 108%

**Q.** And the nuclei count, normalised [1, 4]?
**A.** 112%

**Q.** And the p53-positive nuclei, normalised ([2]; concentration not given here)?
**A.** -0.154% (inactive)

**Q.** And the p53-positive nuclei, normalised [2, 5]?
**A.** -0.0854%

**Q.** Which nuclei count, normalised [1, 3] does the source give for `CN1CCC(N(C)CCC2CCOCC2)CC1` here?
**A.** 102%

**Q.** And the nuclei count, normalised [1, 4]?
**A.** 105%

**Q.** What about the p53-positive nuclei, normalised ([2]; concentration not given here) of the same compound?
**A.** -0.0157% (inactive)

**Q.** And the p53-positive nuclei, normalised [2, 5]?
**A.** -0.151%

**Q.** Which results are given for `CN1C(=O)[C@@]23C[C@]4([C@]56C[C@@]78SS[C@@](CO)(C(=O)N7[C@@H]5Nc5ccccc56)N(C)C8=O)c5ccccc5N[C@H]4N2C(=O)[C@]1(CO)SS3`?
**A.** nuclei count, normalised ([1]; measured here: cell number at 24 h, Library stock concentration: 500 nM): 119%; nuclei count, normalised ([1]; measured here: cell number at 24 h, Library stock concentration: 1.5 uM): 109%; nuclei count, normalised ([1]; measured here: cell number at 24 h, Library stock concentration: 4.6 uM): 104%; nuclei count, normalised ([1]; measured here: cell number at 24 h, Library stock concentration: 13.7 uM): 98.9%; nuclei count, normalised ([1]; measured here: cell number at 24 h, Library stock concentration: 41 uM): 67.2%; nuclei count, normalised ([1]; measured here: cell number at 24 h, Library stock concentration: 123 uM): 42.7%; nuclei count, normalised ([1]; measured here: cell number at 24 h, Library stock concentration: 370 uM): 46.4%; nuclei count, normalised ([1]; measured here: cell number at 24 h, Library stock concentration: 1.111 mM): 36.8%; nuclei count, normalised ([1]; measured here: cell number at 24 h, Library stock concentration: 3.333 mM): 34.9%; nuclei count, normalised [1, 6]: 41.7%; nuclei count, normalised ([1]; measured here: cell number at 48 h, Library stock concentration: 500 nM): 117%; nuclei count, normalised ([1]; measured here: cell number at 48 h, Library stock concentration: 1.5 uM): 107%; nuclei count, normalised ([1]; measured here: cell number at 48 h, Library stock concentration: 4.6 uM): 101%; nuclei count, normalised ([1]; measured here: cell number at 48 h, Library stock concentration: 13.7 uM): 85.5%; nuclei count, normalised ([1]; measured here: cell number at 48 h, Library stock concentration: 41 uM): 44.9%; nuclei count, normalised ([1]; measured here: cell number at 48 h, Library stock concentration: 123 uM): 30.9%; nuclei count, normalised ([1]; measured here: cell number at 48 h, Library stock concentration: 370 uM): 32.7%; nuclei count, normalised ([1]; measured here: cell number at 48 h, Library stock concentration: 1.111 mM): 24.5%; nuclei count, normalised ([1]; measured here: cell number at 48 h, Library stock concentration: 3.333 mM): 23.4%; nuclei count, normalised [1, 7]: 27.3%; p53-positive nuclei, normalised ([2]; Library stock concentration: 500 nM): 0.0843% (inactive); p53-positive nuclei, normalised ([2]; Library stock concentration: 1.5 uM): 0.192% (inactive); p53-positive nuclei, normalised ([2]; Library stock concentration: 4.6 uM): 0.185% (inactive); p53-positive nuclei, normalised ([2]; Library stock concentration: 13.7 uM): 1.67% (inactive); p53-positive nuclei, normalised ([2]; Library stock concentration: 41 uM): 83.6% (active); p53-positive nuclei, normalised ([2]; Library stock concentration: 123 uM): 95.7% (active); p53-positive nuclei, normalised ([2]; Library stock concentration: 370 uM): 94.5% (active); p53-positive nuclei, normalised ([2]; Library stock concentration: 1.111 mM): 72.8% (active); p53-positive nuclei, normalised ([2]; Library stock concentration: 3.333 mM): 12.8% (inactive); p53-positive nuclei, normalised [2, 8]: 7.98% (inactive); p53-positive nuclei, normalised ([2]; measured here: p53 positive nuclei at 24 h, Library stock concentration: 500 nM): -0.114%; p53-positive nuclei, normalised ([2]; measured here: p53 positive nuclei at 24 h, Library stock concentration: 1.5 uM): -0.173%; p53-positive nuclei, normalised ([2]; measured here: p53 positive nuclei at 24 h, Library stock concentration: 4.6 uM): 0.0127%; p53-positive nuclei, normalised ([2]; measured here: p53 positive nuclei at 24 h, Library stock concentration: 13.7 uM): 13.4%; p53-positive nuclei, normalised ([2]; measured here: p53 positive nuclei at 24 h, Library stock concentration: 41 uM): 101%; p53-positive nuclei, normalised ([2]; measured here: p53 positive nuclei at 24 h, Library stock concentration: 123 uM): 116%; p53-positive nuclei, normalised ([2]; measured here: p53 positive nuclei at 24 h, Library stock concentration: 370 uM): 117%; p53-positive nuclei, normalised ([2]; measured here: p53 positive nuclei at 24 h, Library stock concentration: 1.111 mM): 105%; p53-positive nuclei, normalised ([2]; measured here: p53 positive nuclei at 24 h, Library stock concentration: 3.333 mM): 30.1%; p53-positive nuclei, normalised [2, 9]: 12.6%

**Q.** Which nuclei count, normalised [1, 10] does the source give for `NCCc1ccccc1Br` here?
**A.** 86.4%

**Q.** What about the nuclei count, normalised [1, 11] of the same compound?
**A.** 90.6%

**Q.** What about the nuclei count, normalised [1, 12] of the same compound?
**A.** 89.9%

**Q.** What about the nuclei count, normalised [1, 6] of the same compound?
**A.** 98.5%

**Q.** What about the nuclei count, normalised [1, 13] of the same compound?
**A.** 92.2%

**Q.** What about the nuclei count, normalised [1, 14] of the same compound?
**A.** 90.8%

**Q.** What about the nuclei count, normalised [1, 15] of the same compound?
**A.** 95%

**Q.** And the nuclei count, normalised [1, 7]?
**A.** 98.1%

**Q.** What about the p53-positive nuclei, normalised [2, 16] of the same compound?
**A.** 0.0704% (inactive)

**Q.** What about the p53-positive nuclei, normalised [2, 17] of the same compound?
**A.** 0.0834% (inactive)

**Q.** What about the p53-positive nuclei, normalised [2, 18] of the same compound?
**A.** 0.0298% (inactive)

**Q.** What about the p53-positive nuclei, normalised [2, 8] of the same compound?
**A.** 0.0211% (inactive)

**Q.** And the p53-positive nuclei, normalised [2, 19]?
**A.** 0.101%

**Q.** And the p53-positive nuclei, normalised [2, 20]?
**A.** 0.248%

**Q.** What about the p53-positive nuclei, normalised [2, 21] of the same compound?
**A.** -0.0657%

**Q.** What about the p53-positive nuclei, normalised [2, 9] of the same compound?
**A.** -0.0492%

**Q.** Which results are given for `CN1CCC(C(=O)c2cccc(NC(=O)c3c(F)cc(F)cc3F)n2)CC1`?
**A.** nuclei count, normalised [1, 10]: 126%; nuclei count, normalised [1, 11]: 115%; nuclei count, normalised [1, 12]: 121%; nuclei count, normalised [1, 6]: 116%; nuclei count, normalised [1, 13]: 118%; nuclei count, normalised [1, 14]: 108%; nuclei count, normalised [1, 15]: 108%; nuclei count, normalised [1, 7]: 105%; p53-positive nuclei, normalised [2, 16]: -0.0182% (inactive); p53-positive nuclei, normalised [2, 17]: -0.00116% (inactive); p53-positive nuclei, normalised [2, 18]: -0.0434% (inactive); p53-positive nuclei, normalised [2, 8]: -0.0859% (inactive); p53-positive nuclei, normalised [2, 19]: -0.0846%; p53-positive nuclei, normalised [2, 20]: 0.109%; p53-positive nuclei, normalised [2, 21]: 0.0583%; p53-positive nuclei, normalised [2, 9]: -0.136%
